Assay results from PubChem BioAssay (NCI).
About 83,000 compounds went through this panel and 20% of them were active in at least one assay; those are over-represented in the sample as a whole.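 Values shown are percent growth following 48 h exposure of cells in 96-well plates to a single concentration of compound; below 10 was considered active.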 The source made the active and inactive calls.

The compounds below were run on HL-60(TB) leukemia (assay: NCI-60 one-dose screen, 48 h (100 = growth as untreated, 0 = no growth, -100 = all killed)). Details: 10 µM unless noted.

Row | SMILES | growth
1 | Cn1cc(-c2cc3nc(-c4cn(C)c5ncc(Br)cc45)cc(N)n3n2)c2cc(F)ccc21 | 1.38% (active)
2 | Cc1ccc(C(=O)N/C(=C2/OCCN2C)[P+](c2ccccc2)(c2ccccc2)c2ccccc2)cc1 | 38.8% (inactive)
3 | CC1(C)CC[C@]2(C(=O)O)CC[C@]3(C)C(=CCC4[C@@]5(C)C[C@@H](O)[C@@H]6OC(c7cccc(Br)c7)OC[C@@]6(C)C5CC[C@]43C)C2C1 (stereo partly specified) | 7.87% (active)
4 | COc1ccc(-c2nnc3c(/C=C/c4ccc(Br)cc4)nc4ccccc4n23)cc1 | 3.92% (active)
5 | Nc1nn2c(-c3cc4cc(Br)ccc4oc3=O)ccnc2c1N=Nc1ccc(S(N)(=O)=O)cc1 | 104% (inactive)
6 | COc1ccc(-c2nc3ccccc3n2CC(=O)N=Nc2c(O)[nH]c3ccc(OC)cc23)cc1 | 37.6% (inactive)
7 | Cn1cc(-c2cc(N)n3nc(-c4cn(C)c5ccccc45)cc3n2)c2cc(Cl)ccc21 | -26% (active)
8 | O=C1N/C(=N\c2nccs2)S/C1=C\c1ccc([N+](=O)[O-])cc1 | 5.47% (active)
9 | Cc1cc(=O)oc2cc(OCCCCOc3ccc(/C=C/C(=O)Nc4ccccc4N)cc3)ccc12 | 0.47% (active)
10 | Cn1cc(/C=C(/SS/C(=C/c2cn(C)c3cccc(C(=O)O)c23)C(=O)O)C(=O)O)c2c(C(=O)O)cccc21 | 99.2% (inactive)
11 | Cn1nc(C(F)(F)F)cc1-c1cc(Cl)c(COc2ccc(Cl)cc2)c(-c2ccc(Cl)c(C(F)(F)F)c2)c1O | -22.5% (active)
12 | COc1ccc(-c2nc3ccccc3n2CC(=O)N=Nc2c(O)[nH]c3ccc(Br)cc23)cc1 | 45.2% (inactive)
13 | O=C(CN1CCN(c2ncnc3c2cnn3-c2ccccc2)CC1)Nc1nncs1 | -45.5% (active)
14 | Cc1cc2c(cc1Cl)C(=O)/C(=C/c1ccccc1)O2 | -13.7% (active)
15 | COc1cc(/C=C2\C(=N)N=C(SCc3nc4ccccc4[nH]3)NC2=O)ccc1O | 83.7% (inactive)
16 | CSc1ccc(C(=O)Nc2ccc3nn(/C(C#N)=C/c4ccccn4)nc3c2)cc1 | -21.9% (active)
17 | Cc1ccc(C(=O)C[n+]2cccc3c4ccccc4ccc32)cc1 | 1.77% (active)
18 | N#Cc1c(-c2ccc(F)cc2)nc(SCc2ccc(F)cc2)nc1N1CCNCC1 | -7.81% (active)

Row | SMILES | growth
19 | O=C(/C=C/c1ccc(-c2ccccc2)cc1)c1nc2ccccc2n1Cc1ccc(Br)cc1 | 35.3% (inactive)
20 | O=C(O)c1cccc(-c2ccc(/C=N/NC(=O)c3[nH]c4ccc(Br)cc4c3-c3ccccc3)o2)c1 | 88.5% (inactive)
21 | CC(C)(C)c1ccc(NCc2cn(-c3ccc(C(=O)O)cc3)nc2-c2ccc(C#N)cc2)cc1 | 3.14% (active)
22 | Cc1cc(N=C2NC(=O)S/C2=C\c2ccc(F)cc2)n[nH]1 | 1.74% (active)
23 | CCOC(=O)C(N=Nc1ccc(S(=O)(=O)N=C(N)N)cc1)C(C)=O (stereo unspecified) | 96.4% (inactive)
24 | Cc1nn(-c2ccccc2)c2nc(C)n(C(=O)N/N=C/c3cccc([N+](=O)[O-])c3)c(=O)c12 | 74% (inactive)
25 | CCCSc1nnc(-c2sc3nc4ccccc4n3c2C)o1 | 94% (inactive)
26 | CCCCn1c(O)c(N=Nc2nc(-c3cc4ccccc4oc3=O)cs2)c2cc(Br)ccc21 | 101% (inactive)
27 | C#CCOc1ccc(/C=N/Nc2nc(-c3ccc(Cl)cc3)cs2)cc1OC | 20.1% (inactive)
28 | CCCCSc1nc(Nc2ccc(/C(C)=N/NC(N)=S)cc2)c(C#N)c(-c2ccccc2)n1 | 79.3% (inactive)
29 | Cc1ccc(N=Nc2c(N)nn3c(-c4cc5ccccc5oc4=O)ccnc23)cc1 | 36.4% (inactive)
30 | Nc1nnc(-c2c[nH]c3ccc(Br)cc23)c(-c2c[nH]c3ncc(Br)cc23)n1 | 23.1% (inactive)
31 | COc1ccc2[nH]cc(-c3nc(N)nnc3-c3cn(C)c4ncccc34)c2c1 | 15.1% (inactive)
32 | CCOC(=O)C1=C(N)N(c2ccccc2)C2=C(C(=O)CC(C)(C)C2)C1c1ccc([N+](=O)[O-])cc1 (stereo unspecified) | 92.9% (inactive)
33 | O=c1[nH]n(C(=S)N/N=C/c2ccccc2Cl)c(=O)c2ccccc12 | -6.48% (active)
34 | O=C(O)CCCCCCCCCCN1C(=O)/C(=C/c2cnc(-c3ccccc3)s2)SC1=S | 63.6% (inactive)
35 | O=C1Nc2ccc(Cl)cc2/C1=C/c1ccc(OCc2ccc(Br)cc2F)cc1 | 83.2% (inactive)
36 | O=C(c1ccc(OCCN2CCOCC2)cc1)C1[C@H](c2ccc(Cl)cc2)[C@@H](c2ccccc2)NC12C(=O)Nc1ccc(Cl)cc12 (stereo partly specified) | -12.7% (active)
